The results in this text go back to PubChem BioAssay (EPA / NIEHS).

What all share (settings): mRNA level, 48 h; actives raise or lower the signal
Read-out in test [1]: Cyclin D2 (CCND2), CCND2 (gene 894)
Kind of test: LTEA_HepaRG_CCND2: Life Technologies and Expression Analysis (LTEA) Assay for Cyclin D2 (CCND2) using HepaRG (AID 2283449).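 Note: CCND2 transcript measured by TaqMan qRT-PCR and normalised to three housekeeping genes.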 In short, it runs like this:
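In this HepaRG study, an eight-point concentration series (max 100 uM, 0.5% DMSO) is applied for 48 h. CCND2 mRNA change is derived by qRT-PCR normalised to ACTB, GAPDH and POLR2A.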

Read-out in test [2]: Cyclin Dependent Kinase Inhibitor 1A (CDKN1A), CDKN1A (gene 1026)
The experiment in a line: LTEA_HepaRG_CDKN1A: Life Technologies and Expression Analysis (LTEA) Assay for Cyclin Dependent Kinase Inhibitor 1A (CDKN1A) using HepaRG (AID 2283450). In short, it runs like this: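 Read-out is CDKN1A mRNA by TaqMan qRT-PCR, normalized to three housekeeping genes and fitted in both directions against the DMSO baseline. Human HepaRG cells were treated 48 h with test chemicals up to 100 uM in half-log steps, 0.5% DMSO.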

Read-out in test [3]: Cyclin D1 (CCND1), CCND1 (gene 595)
The experiment in a line: LTEA_HepaRG_CCND1: Life Technologies and Expression Analysis (LTEA) Assay for Cyclin D1 (CCND1) using HepaRG (AID 2283451).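 For AC50: differentiated human HepaRG liver cells in serum-free induction medium; TaqMan qRT-PCR transcript level normalised to ACTB GAPDH and POLR2A housekeeping genes.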 The method in brief: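 HepaRG plated 48 h, medium switched to serum-free induction medium, chemicals added in duplicate (top 100 uM, half-log steps, 0.5% DMSO) for 48 h, cells lysed, RNA measured by TaqMan qRT-PCR.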

Read-out in test [4]: catalase (CAT), CAT (gene 847)
The experiment in a line: LTEA_HepaRG_CAT: Life Technologies and Expression Analysis (LTEA) Assay for catalase (CAT) using HepaRG (AID 2283452).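 For AC50: TaqMan qRT-PCR signal normalized to ACTB GAPDH and POLR2A housekeeping genes.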 The method in brief:
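Differentiated HepaRG cells in serum-free induction medium were dosed 48 h in duplicate, eight half-log concentrations from 100 uM in 0.5% DMSO. Transcript measured by TaqMan qRT-PCR, normalised to ACTB/GAPDH/POLR2A, fitted bidirectionally against DMSO.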

Read-out in test [5]: flavin-containing dimethylaniline monooxygenases 3 (FMO3), FMO3 (gene 2328)
Kind of test: LTEA_HepaRG_FMO3: Life Technologies and Expression Analysis (LTEA) Assay for flavin-containing dimethylaniline monooxygenases 3 (FMO3) using HepaRG (AID 2283453).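 For AC50: differentiated human HepaRG liver cells in serum-free induction medium; FMO3 transcript by TaqMan qRT-PCR normalized to ACTB GAPDH and POLR2A.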 In short, it runs like this:
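FMO3 transcript quantified by TaqMan qRT-PCR against three housekeeping genes after 48 h chemical exposure of HepaRG cells. Eight-point half-log series, top 100 uM, 0.5% DMSO vehicle; phenobarbital 1mM induction control; up- or down-regulation fitted.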

Read-out in test [6]: Cytochrome P450 (CYP1A1), CYP1A1 (gene 1543)
The experiment in a line: LTEA_HepaRG_CYP1A1: Life Technologies and Expression Analysis (LTEA) Assay for Cytochrome P450 (CYP1A1) using HepaRG (AID 2283454). The method in brief:
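HepaRG, 48 h post-plating switched to serum-free induction medium; 8-pt conc-response (top 100 uM, half-log, 0.5% DMSO), duplicates, 48 h. Lysis in RLT, TaqMan qRT-PCR for CYP1A1; gain or loss vs DMSO.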

Read-out in test [7]: CFLAR gene, CFLAR (gene 8837)
Kind of test: LTEA_HepaRG_CFLAR: Life Technologies and Expression Analysis (LTEA) Assay for CFLAR gene using HepaRG (AID 2283455). In short, it runs like this:
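Gain- or loss-of-signal changes in CFLAR transcript were fitted bidirectionally relative to 0.5% DMSO. Cells (HepaRG, duplicate wells) were dosed for 48 h across eight half-log concentrations topping at 100 uM; quantitation by TaqMan qRT-PCR.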

Read-out in test [8]: Forkhead box O1 (FOXO1), FOXO1 (gene 2308)
The experiment in a line: LTEA_HepaRG_FOXO1: Life Technologies and Expression Analysis (LTEA) Assay for Forkhead box O1 (FOXO1) using HepaRG (AID 2283456). In short, it runs like this: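 Using one lot of HepaRG hepatic cells kept in 0.5% DMSO, the team applied test chemicals in duplicate, half-log dilutions from 100 uM, for 48 h. Expression, normalised to ACTB/GAPDH/POLR2A, was compared with vehicle in either direction.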

Read-out in test [9]: growth arrest and DNA damage 45 (GADD45A), GADD45A (gene 1647)
The experiment in a line: LTEA_HepaRG_GADD45A: Life Technologies and Expression Analysis (LTEA) Assay for growth arrest and DNA damage 45 (GADD45A) using HepaRG (AID 2283458). The method in brief:
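Transcript induction or loss, quantified by TaqMan qRT-PCR against three housekeeping genes, is the read-out. HepaRG cells received chemicals for 48 h across eight half-log concentrations from 100 uM in 0.5% DMSO; gain and loss fitted relative to DMSO.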

Read-out in test [10]: Forkhead box O3 (FOXO3), FOXO3 (gene 2309)
Kind of test: LTEA_HepaRG_FOXO3: Life Technologies and Expression Analysis (LTEA) Assay for Forkhead box O3 (FOXO3) using HepaRG (AID 2283459). The method in brief: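 Gene-expression endpoint: FOXO3 transcript level by qRT-PCR in HepaRG cultures treated 48 h with chemicals up to 100 uM (half-log, 0.5% DMSO vehicle).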

Read-out in test [11]: ABC Transporter (ABCB1), ABCB1 (gene 5243)
The experiment in a line: LTEA_HepaRG_ABCB1: Life Technologies and Expression Analysis (LTEA) Assay for ABC Transporter (ABCB1) using HepaRG (AID 2283460). In short, it runs like this: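 Human liver HepaRG line treated 48 h with up to 100 uM compound (eight half-log points, 0.5% DMSO); ABCB1 mRNA change fitted bidirectionally against DMSO controls.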

Read-out in test [12]: growth arrest and DNA damage 45 (GADD45B), GADD45B (gene 4616)
Kind of test: LTEA_HepaRG_GADD45B: Life Technologies and Expression Analysis (LTEA) Assay for growth arrest and DNA damage 45 (GADD45B) using HepaRG (AID 2283461). The method in brief: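 HepaRG, ~100,000 cells/well, 48 h plating; serum-free induction medium; cpd 100 uM top, half-log x8, 0.5% DMSO, duplicate, 48 h; lysis in RLT, RNA isolation, qRT-PCR; norm ACTB/GAPDH/POLR2A; bidirectional fit vs DMSO.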

Read-out in test [13]: ABC Transporter (ABCC3), ABCC3 (gene 8714)
Kind of test: LTEA_HepaRG_ABCC3: Life Technologies and Expression Analysis (LTEA) Assay for ABC Transporter (ABCC3) using HepaRG (AID 2283462). In short, it runs like this: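 Human HepaRG, 48 h dosing, 8-pt half-log series from 100 uM, 0.5% DMSO vehicle, duplicates. ABCC3 mRNA by TaqMan qRT-PCR, housekeeping-normalized; bidirectional curve fit vs DMSO.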

Read-out in test [14]: ABC Transporter (ABCB11), ABCB11 (gene 8647)
Kind of test: LTEA_HepaRG_ABCB11: Life Technologies and Expression Analysis (LTEA) Assay for ABC Transporter (ABCB11) using HepaRG (AID 2283463). The method in brief:
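Using HepaRG cultures held in 0.5% DMSO, chemicals were tested at half-log dilutions from 100 uM for 48 h. Induction or suppression of ABCB11 mRNA, normalized to ACTB, GAPDH and POLR2A, was fitted bidirectionally against vehicle.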

Read-out in test [15]: ABC Transporter (ABCC2), ABCC2 (gene 1244)
Kind of test: LTEA_HepaRG_ABCC2: Life Technologies and Expression Analysis (LTEA) Assay for ABC Transporter (ABCC2) using HepaRG (AID 2283464). In short, it runs like this: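 HepaRG, 48 h post-plating; serum-free induction medium; cpd 8-pt, 100 uM top, half-log, 0.5% DMSO, duplicate, 48 h. Readout: ABCC2 mRNA by qRT-PCR, norm. ACTB/GAPDH/POLR2A. Bidirectional fit vs DMSO baseline.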

Read-out in test [16]: Broad substrate specificity ATP-binding cassette transporter ABCG2 (Homo sapiens) (UniProt Q9UNQ0)
The experiment in a line: LTEA_HepaRG_ABCG2: Life Technologies and Expression Analysis (LTEA) Assay for ABC Transporter (ABCG2) using HepaRG (AID 2283465). The method in brief:
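Gene expression of ABCG2 in HepaRG liver cells is quantified by qRT-PCR following 48 h exposure across an eight-point series topping at 100 uM. Values come from bidirectional fitting relative to DMSO vehicle.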

Read-out in test [17]: ATP-citrate lyase (ACLY), ACLY (gene 47)
The experiment in a line: LTEA_HepaRG_ACLY: Life Technologies and Expression Analysis (LTEA) Assay for ATP-citrate lyase (ACLY) using HepaRG (AID 2283466). In short, it runs like this:
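ACLY expression changes in human HepaRG liver cells are quantified by qRT-PCR after 48 h exposure to test chemicals (maximum 100 uM, half-log steps). Values are fitted in both directions relative to 0.5% DMSO vehicle.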

Read-out in test [18]: Peroxisomal acyl-coenzyme A oxidase 1 (ACOX1) gene, ACOX1 (gene 51)
Kind of test: LTEA_HepaRG_ACOX1: Life Technologies and Expression Analysis (LTEA) Assay for Peroxisomal acyl-coenzyme A oxidase 1 (ACOX1) gene using HepaRG (AID 2283467). The method in brief: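 Human HepaRG hepatic cultures, 48 h treatment with test chemicals up to 100 uM. ACOX1 expression read by qRT-PCR relative to 0.5% DMSO vehicle.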

Read-out in test [19]: Alkaline Phosphatase, Placental (ALPP) gene, ALPP (gene 250)
The experiment in a line: LTEA_HepaRG_ALPP: Life Technologies and Expression Analysis (LTEA) Assay for Alkaline Phosphatase, Placental (ALPP) gene using HepaRG (AID 2283468).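 For AC50: differentiated human HepaRG liver cells in serum-free induction medium.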 The method in brief:
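HepaRG, 48 h plating then 48 h dosing, serum-free induction medium, 0.5% DMSO. 8 conc, half-log, max 100 uM, duplicates. Endpoint: ALPP transcript by qRT-PCR, housekeeping-normalized; gain or loss fitted vs DMSO.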

Calls of active or inactive are those of the source. Rule for the calls: active = hit-call score of the fitted dose curve at least 0.9, where 1 is the maximum; inactive = score below 0.9.

Sequence of Broad substrate specificity ATP-binding cassette transporter ABCG2 (Homo sapiens) (Q9UNQ0 whole entry, looked up): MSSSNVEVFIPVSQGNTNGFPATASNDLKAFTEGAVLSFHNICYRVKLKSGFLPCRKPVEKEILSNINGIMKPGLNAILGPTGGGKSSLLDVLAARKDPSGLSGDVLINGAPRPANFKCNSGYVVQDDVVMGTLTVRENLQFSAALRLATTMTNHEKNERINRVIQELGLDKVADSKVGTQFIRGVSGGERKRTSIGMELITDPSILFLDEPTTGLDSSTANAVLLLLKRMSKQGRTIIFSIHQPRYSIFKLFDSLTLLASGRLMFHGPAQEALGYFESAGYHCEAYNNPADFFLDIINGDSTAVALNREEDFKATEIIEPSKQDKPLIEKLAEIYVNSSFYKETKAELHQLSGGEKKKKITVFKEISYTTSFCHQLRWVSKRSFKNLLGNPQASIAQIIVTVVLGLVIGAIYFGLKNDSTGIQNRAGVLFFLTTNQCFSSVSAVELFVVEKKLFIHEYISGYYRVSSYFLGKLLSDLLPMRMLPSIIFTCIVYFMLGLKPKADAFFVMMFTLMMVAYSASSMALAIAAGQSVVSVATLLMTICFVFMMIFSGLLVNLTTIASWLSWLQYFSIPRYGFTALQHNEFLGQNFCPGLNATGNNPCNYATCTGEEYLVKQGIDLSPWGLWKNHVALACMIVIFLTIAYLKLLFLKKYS

With `Nc1ccc2c(c1)C(=O)c1ccccc1C2=O`, the compound was classed as inactive in test [1], in test [8], in test [9], in test [11], in [13] and in test [15]. The outcome in test [17], in [18] and in [19] was inactive. Moreover, the AC50 (commonly the concentration giving half of the maximal activity seen) in test [2] was 26.8 µM (active); in test [3], 1.19 µM (active); in test [4], 1.57 µM (active); in test [5] it was 12 µM (active); in test [6], 6.31 µM (active); in test [7], 3.31 µM (active). Besides, the AC50 was 3 µM (active) in [10], 9.75 µM (active) in test [12], 4.81 µM (active) in test [14] and 10.4 µM (active) in [16].
For `CC(C)c1ccc(C(=O)N=C(N)N)cc1S(C)(=O)=O`, the AC50 in [1] was 0.634 µM (active); in test [2] it was 0.361 µM (active); in test [3], 0.493 µM (active); in test [6], 0.6 µM (active); in test [7], 0.361 µM (active); in [8], 0.498 µM (active). For the same compound, the AC50 in test [9] was 0.676 µM (active); in test [10] it was 0.264 µM (active); in test [14], 0.392 µM (active); in test [15] it was 14 µM (active); in test [16], 0.681 µM (active); in test [18], 7.39 µM (active). Further, the AC50 in test [19] was 0.59 µM (active). Also, the outcome in [4], in test [5], in test [12], in [13] and in test [17] was inactive.
As to `CN1CCN(Cc2cc(-c3ccc4[nH]c(=O)oc4c3)co2)[C@@H](c2ccc(F)cc2)C1`, the compound was called inactive in test [1], in test [2], in test [5], in test [7], in test [9] and in test [10]. Besides, the compound was classed as inactive in [12], in test [15], in [16], in [17] and in [18]. In addition, the AC50 in [3] is 82.5 µM (active); in test [4], 81.7 µM (active); in test [6], 61.3 µM (active); in test [8], 82.2 µM (active); in test [13], 78 µM (active); in test [14], 67.9 µM (active). Further, the AC50 in test [19] was 50 µM (active).
Regarding `COc1cc(C=O)ccc1O`, the call in [1], in test [2], in test [3], in test [4], in test [5] and in [6] was inactive. Moreover, the outcome in test [7], in test [8], in test [9], in test [10], in [12] and in [13] was inactive. The call in test [14], in test [15], in test [16], in test [17], in [18] and in test [19] was inactive.
